Reference: PubChem BioAssay (Tox21)
Records with an inconclusive call do not appear. A number with no mark means an inactive call. Calls follow the shape of the full dose curve.

assay: qHTS assay to identify small molecule agonists of the NFkB signaling pathway - cell viability counter screen (AID 1159515); details: NFkB-bla ME-180 viability, CellTiter-Glo luminescence, 5 h; series mostly up to 61 µM; activity, negative = cytotoxic: at the top concentration; also: nearly all actives have a fitted effect of over 55% in size
From the text: National Center for Advancing Translational Sciences [NCATS]
NIH Chemical Genomics Center [NCGC]
U.S. Environmental Protection Agency [EPA]
National Institutes of Environmental Health Sciences [NIEHS]
National Toxicology Program [NTP]
U.S. Food and Drug Administration [FDA]
Transcription factors and their stimulated target gene expression play pivotal roles across many cellular processes including responses to environmental stimuli. Proper regulation of associated pathways is critical to maintain cell health and function. Constitutive activation of transcription factor pathways has been implicated in tumors as it may block cellular functions such as apoptosis and lead to invasion and metastasis. One important transcription factor that stimulates gene expression in response to cytokines, UV radiation, and other stimuli is nuclear factor-kappa B (NFkB). To measure activation of the NFkB pathway, the CellSensor NFkB-bla ME-180 cell line (Life Technologies, Carlsbad, CA) that stably expresses beta-lactamase reporter gene under the regulation of a NF-kB response element was used. This assay allows measurement of the NFkB pathway activity induced by compounds in a ME-180 cell line. This system quantitates NF-kB activity using a FRET-based assay system where beta-lactamase expression disrupts FRET, allowing for fluorescent measurement of activity. This cell line has been used to screen the Tox21 10K compound library and to identify compounds that induce the NFkB pathway activity. The cytotoxicity of the Tox21 compound library against the NFkB-bla ME-180 cell line was tested in parallel by measuring cell viability using the CellTiter-Glo assay in the same wells.
Tox21 Assay Protocol Summary:
NFkB-bla ME-180 cells were dispensed at 2,000 cells/6 uL of assay medium per well into black wall/clear-bottom 1536-well plates using a Multidrop Combi (ThermoFisher Scientific, Waltham, MA) dispenser. After the assay plates were incubated at 37 C and 5% CO2 for an overnight, 23 nL of compounds dissolved in DMSO, positive controls or DMSO only was transferred to the assay plate by a Pintool station (Kalypsys, San Diego, CA). The assay plates were incubated at 37 C and 5% CO2 for 5 hr. One uL of LiveBLAzer B/G FRET substrate (Life Technologies) was added using a Flying Reagent Dispenser (Aurora Discovery, San Diego, CA) and the plates were incubated at room temperature for 1.5 hr. Fluorescence intensity (405 nm excitation, 460 nm and 530 nm emissions) was measured using an Envision plate reader (PerkinElmer, Shelton, CT). For cytotoxicity, 3 ul/well of CellTiter-Glo reagent was added into the assay plates using an FRD. After 30 min incubation at room temperature, the luminescence intensity was measured using a ViewLux plate reader (PerkinElmer).
% is scaled to controls: 0 for no effect and ±100 for the full control effect.

SMILES	activity, negative = cytotoxic
CCOC(=O)CCC(C)=O	11%
O=C[C@H](O)[C@@H](O)[C@H](O)[C@H](O)CO	3.74%
COCCCOCCCOC	8.73%
NS(=O)(=O)c1cc(C(=O)NN2C[C@H]3[C@H]4CCC(C4)[C@H]3C2)ccc1Cl	5.25%
CCN1CCC[C@H]1CNC(=O)c1c(O)c(Cl)cc(Cl)c1OC	0.446%
O=C(O)COc1nn(Cc2ccccc2)c2ccccc12	-14.3%
Cn1c(N)c(N=O)c(=O)n(C)c1=O	-4.25% [at 78.8 µM]
N=C(N)c1ccc2cc(OC(=O)c3ccc(N=C(N)N)cc3)ccc2c1	8.21%
C/C=C(\C)C#N	-0.182%
Cc1cc2c(cc1S(N)(=O)=O)S(=O)(=O)CCC2	-5.36%
Cc1ccc(=O)n(-c2ccccc2)c1	7.71%
C1CN(CCOCCN2CCOCC2)CCO1	-8.2%
O=C1CCCC(=O)C1	4.01%
C[C@H](NC(CCc1ccccc1)C(=O)O)C(=O)N1CCC[C@H]1C(=O)O (stereo not given in full)	6.33%
CCCCCOC(=O)CCCCC	-1.37%
Brc1c(NC2=NCCN2)ccc2nccnc12	-6.21%
CCO/C([O-])=N/c1c[n+](N2CCOCC2)no1	-4.61%
CN1C(=O)N(C)C(O)C1O (stereo not given)	12.4%
CC(=O)OC/C=C(\C)CC/C=C(\C)CCC=C(C)C	0.344%
OC[C@]1(O)OC[C@@H](O)[C@H](O)[C@@H]1O	1.25%

SMILES	activity, negative = cytotoxic
CCCN(CCC)CCc1cccc2c1CC(=O)N2	-4.36%
CCOC(=O)[C@H](CCc1ccccc1)N[C@@H](C)C(=O)N1[C@H](C(=O)O)C[C@@H]2CCC[C@@H]21	3.47%
CN(C)CCCSc1ccccc1NC(=O)/C=C/c1ccccc1	0.811%
NC(=O)COCCN1CCN(C(c2ccccc2)c2ccc(Cl)cc2)CC1 (stereo not given)	-2.45%
COC(=O)NN	14.1% [at 78.8 µM]
C=C(C)CS(=O)(=O)O	-5.81%
COc1ccccc1OCC(O)CN1CCN(CC(=O)Nc2c(C)cccc2C)CC1 (stereo not given)	2.35%
O=c1cc(-c2ccccc2)oc2ccccc12	-1.98%
O=C1CCCN1C1CCCCC1	-5.03%
Cc1c(NC(C)C)c(=O)n(-c2ccccc2)n1C	1.88%
CC(C)CNCC(C)C	3.43%
CCCCOCCOCCOCCCC	-0.366%
C=C(C)C(=O)OCCCCCCCC(C)C	1.04% [at 78.8 µM]
CCc1cccc2c(CCO)c[nH]c12	3.9%
CCOC(=O)c1ccc(C)cc1	5.01%
O=C(CCCN1CCN(c2ccccn2)CC1)c1ccc(F)cc1	0.113%
NC(=O)Nc1ccccc1	-7.02%
Cc1sccc1Br	-0.872%
CCCCCCCCCCCCN(CCCCCCCCCCCC)CCCCCCCCCCCC	-6.49%
C=CCCCCCCCCC=O	10.3%
